The record followed here is PubChem BioAssay.

SMILES strings stand for the structures. Values without a mark were called inactive. Activity calls are given as the source filed them. Cut-off read from the data, not from the text of the source: active = response above about 15%; inactive = the rest.

The nature of this experiment: yeast V-ATPase proton transport modulators, S. cerevisiae, pHLuorin, HTS validation (AID 504600).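 Note: plate controls were DMSO for no effect and reference compound for full effect.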 Particulars: S. cerevisiae pHLuorin cytosolic pH, at 10 µM, stronger effect = higher value.
As for `CCC(C)NCCOc1ccc(C(C)(C)c2ccccc2)cc1` (stereo not given), the response is -2.14%.
Consider `O=C(NCc1ccc(N2CCCC2=O)cc1)c1ccc(F)cc1`, for which the response was -1.49%.
With `CC1(C)O[C@@H]2C[C@H]3[C@@H]4C[C@H](F)C5=CC(=O)CC[C@]5(C)[C@H]4[C@@H](O)C[C@]3(C)[C@]2(C(=O)CO)O1`, the response was -2%.
As to `N/C(=N\OC(=O)CCCOc1ccc(Cl)cc1Cl)c1ccncc1`, the response is -3.36%.
Then `COCCCN1C(=O)/C(=C\c2cccs2)C(C(=O)OC)=C1C`, with 10.8%; and `Cc1ccc2nc(C)c3c(c2c1)OC(C(C)(Cl)Br)C3` (stereo not given), with 6.53%.
For `CC12COC3(C(=O)Nc4ccc(F)cc4)CC1CCC32C` (stereo not given), the response is -3.14%.
Consider `Cc1ccnc(NS(=O)(=O)c2ccc(N)cc2)n1`, for which the response is -1.12%.
As to `CC1(C)CC(=O)c2cnc(NC(=O)C3CCCC3)nc2C1`, the response is -0.99%.
As to `COc1ccc(CCN2CNc3c(c(=O)n(C)c(=O)n3C)C2)cc1OC`, the response is -9.61%.
As to `O=C(O)CCCc1ccccc1`, the response was 2.2%.
In the case of `CCCNCC(O)COc1ccccc1C(=O)CCc1ccccc1` (stereo not given) it was 0.31%; in that of `COc1ccc(C(=O)O)cc1F`, -13.5%.
Consider `COc1cc(C)nc(-n2nc(C)cc2OC)n1`, for which the response is 48.8% (active).
For `CCCCCCC(=O)N(O)C1CC(=O)N(Cc2ccccc2)C1=O` (stereo not given), the response is 0.52%.
Take `CC(=O)N1CCN(c2ccc(NC(=O)/C=C/c3ccccc3)cc2)CC1`: the response is 3.19%.
Turning to `Cc1ccc(Nc2ncccc2C(=O)O)cc1C`, the response was -0.86%.
As for `CCCCCCCC(=O)OCC(O)CO` (stereo not given), the response was 4.53%.
As for `CSCCC(NC(C)=O)C(=O)Oc1ccc2c3c(c(=O)oc2c1)CCCC3` (stereo not given), the response was -2.62%.
`CC(C)CN1CCN(Cc2ccc(C#CC(C)(C)O)cc2)CC1CCO` (stereo not given): the response is -6.34%.
As to `Cc1nc(C2CC(=O)OC23CCCCC3)cs1` (stereo not given), the response was 1.08%.
As for `CO[C@H]1C=CO[C@@]2(C)Oc3c(C)c(O)c4c(O)c(c(C=NN5CCN(C)CC5)c(O)c4c3C2=O)NC(=O)C(C)=CC=C[C@H](C)[C@H](O)[C@@H](C)[C@@H](O)[C@@H](C)[C@H](OC(C)=O)[C@@H]1C`, the response is -1.49%.
On to `COc1cccc(-n2cc(CNCc3c(C(=O)N(C)C)nc4ccc(Cl)cn34)cn2)c1`, for which the response was -0.56%.
For the compound `S=C(c1ccc2c(c1)OCO2)N1CCCCC1`, the response is -2.91%.
For `CC(C)Oc1ccc2c(=O)c(-c3ccccc3)coc2c1`, the response is 1.01%.
On to `CCn1cc(CN2N=C(C)CC2c2ccccc2)c(C)n1` (stereo not given), for which the response is 1.03%.
On to `CCCCOc1ccc(C(=O)CCN2CCCCC2)cc1`, for which the response was 7.43%.
For the compound `NCCCC(N)(C(=O)O)C(F)F` (stereo not given), the response is -10.9%.
`C[N+](C)(C)CCOP(=O)([O-])OC[C@H](O)CO`: the response is 0.86%.
On to `O=C(O)C1CCN(C(=O)COc2ccc3c4c(c(=O)oc3c2)CCC4)CC1`, for which the response is 1.29%.
Turning to `COc1ccc(OC)c(S(=O)(=O)N2CCCc3ccccc32)c1`, the response was -1.7%.
Consider `COc1ccc2[nH]c(=O)c3c(c2c1)OC(C)(C)C=C3`, for which the response was 2.4%.
Turning to `CCN1CCN(C(=S)c2ccc(OC)cc2)CC1`, the response is 19.2% (active).
Then `C=CCOc1ccc(C(=O)CC)cc1OC`, with 9.51%; and `CCc1cccc2c3c([nH]c12)C(CC)(CC(=O)O)OCC3` (stereo not given), with 1.09%; and `COc1ccc(OC(C)C(=O)Nc2ccccc2F)cc1` (stereo not given), with 0.03%.
Consider `CCCC(=O)Nc1ccccc1NC(C)=O`, for which the response was 0.04%.
In the case of `O=C(O)CCCCCCNC(=O)c1cncc(O)c1`, the response is -3.09%.
`COc1ccc(Br)cc1C(=O)Nc1ccc(C(=O)O)cc1`: the response is 1.41%.
For the compound `CC[N+]1(CC)CC2=Cc3ccccc3CC2C1` (stereo not given), the response was -6.57%.
